The experiment concerns the target T1, PINX1 (UniProt Q96BK5).
T1 sequence (whole entry): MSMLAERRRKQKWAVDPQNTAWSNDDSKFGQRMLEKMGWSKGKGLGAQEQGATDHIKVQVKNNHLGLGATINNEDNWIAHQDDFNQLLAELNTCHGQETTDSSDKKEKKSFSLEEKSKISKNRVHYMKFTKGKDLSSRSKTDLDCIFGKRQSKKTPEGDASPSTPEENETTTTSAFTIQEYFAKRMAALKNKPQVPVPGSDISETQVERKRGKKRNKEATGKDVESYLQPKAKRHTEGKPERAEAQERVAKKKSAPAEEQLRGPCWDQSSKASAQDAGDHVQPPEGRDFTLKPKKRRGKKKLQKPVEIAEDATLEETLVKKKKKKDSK
Briefly: NP40-soluble protein abundance relative to vehicle (solubility fold change) (ratio); higher = more soluble protein in presence of GTP. The procedure:
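Solubility proteome profiling in Jurkat crude lysate. Lysate was treated with Mg-GTP (0.1-10 mM) for 10 min at room temperature and 3 min at 37 °C, then solubilised with 0.8% NP40 and benzonase, followed by ultracentrifugation. Proteins were quantified by TMT10 LC-MS/MS; the value is the NP40-soluble abundance relative to the NP40-processed vehicle, from 3 independent experiments.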

The structures appear in SMILES notation. ± gives the standard deviation of the averaged measurements. Of roughly 5,400 targets only a part is listed; those with the largest changes were picked by preference.

Consider `Nc1nc2c(ncn2[C@@H]2O[C@H](COP(=O)(O)OP(=O)(O)OP(=O)(O)O)[C@@H](O)[C@H]2O)c(=O)[nH]1` [guanosine triphosphate], for which the NP40-soluble protein abundance came to 1.22 ± 0.065 (concentration: 0.1mM); 1.28 ± 0.074 (concentration: 0.5mM); 1.45 ± 0.033 (concentration: 1mM); 1.64 ± 0.093 (concentration: 2mM); 1.96 ± 0.15 (concentration: 4mM); 2.01 ± 0.21 (concentration: 6mM). Moreover, the NP40-soluble protein abundance worked out at 2.36 ± 0.13 (concentration: 8mM) and 2.62 ± 0.26 (concentration: 10mM).
